From PubChem BioAssay (Tox21)
Results filed as inconclusive are left out. Active and inactive are the calls of the source. Unless noted, calls follow the shape of the dose curve; as a rule, active = well fitted curve in the direction sought with a large enough effect in the repeat runs; inconclusive = weak or mixed curves; inactive = no such curve, though single readings can be large; an effect the other way counts as inactive or inconclusive.

Columns and labels:
[1] = qHTS assay to identify small molecule agonists of the estrogen related receptor (ERR) signaling pathway (AID 1224820)
Method in brief: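 Following a 6 h settling period, 2,000 ERR cells per well receive DMSO-dissolved compounds by pin tool and incubate 18 h at 37 C; agonist activity is scored from One-Glo luminescence read 30 min post-addition.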

[2] = test system: estrogen-related receptor alpha (ERRalpha) with PGC-1alpha coactivator, human; assay: qHTS assay to identify small molecule antagonists of the estrogen related receptor signaling pathway with the pleiotropic PPARgamma coactivator (PGC) (AID 1224821; calls by dose curve;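 also: lower luminescence signal means antagonism of PGC/ERR signalling; nearly all actives have a fitted effect of over 50% in size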)
Method in brief: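 Screening used NTP's PGC/ERR cells, dosed via pin tool with compound in DMSO alongside positive and negative controls. After 18 h at 37 C, One-Glo reagent sat 30 min at room temperature before luminescence detection.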

[3] = qHTS assay to identify small molecule agonists of the estrogen related receptor signaling pathway with the pleiotropic PPARgamma coactivator (PGC) (AID 1224823)
Method in brief: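 In this quantitative high-throughput screen, an 18 h, 37 C treatment of PGC/ERR cells with compounds in DMSO preceded a One-Glo luminescence read taken after 30 min at room temperature.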

[4] = qHTS assay to identify small molecule antagonists of the estrogen related receptor (ERR) signaling pathway from Tox21 library - cell viability counter screen (AID 1224834); also: nearly all actives have a fitted effect of over 30% in size; also: potency is read from the fitted curve at half-maximal effect
Method in brief: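 Multiplexed viability counter screen in ERR cells: 17.5 h compound exposure at 37 C, CellTiter-Fluor added, 30 min at 37 C/5% CO2, fluorescence read.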

[5] = biological target: Luciferin 4-monooxygenase (Photinus pyralis) (UniProt P08659); assay: qHTS assay to identify small molecule inhibitors of firefly luciferase (AID 1224835); also: nearly all actives have a fitted effect of over 25% in size; also: potency is read from the fitted curve at half-maximal effect
Method in brief: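 Biochemical qHTS: compounds run as interplate titrations against purified firefly enzyme, with D-luciferin and ATP each at its KM concentration. Light output recorded by CCD imaging.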

[6] = qHTS assay to identify small molecule agonists of the constitutive androstane receptor (CAR) signaling pathway - cell viability counter screen (AID 1224836); also: nearly all actives have a fitted effect of over 45% in size
Method in brief: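 Using CellTiter-Fluor, viability of HepG2 cells harbouring hCAR and CYP2B6-2.2kb was measured following 23 h incubation with a 15-concentration compound series plus PK11195 (0.75 uM final).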

[7] = biological target: Nuclear receptor subfamily 1 group I member 3 (Homo sapiens) (UniProt Q14994); assay: qHTS assay to identify small molecule antagonists of the constitutive androstane receptor (CAR) signaling pathway (AID 1224838);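 also: HepG2 cells stably expressing hCAR with CYP2B6 luciferase reporter stimulated by CITCO; nearly all actives have a fitted effect of over 40% in size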
Method in brief: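 Read-out: ONE-Glo luciferase luminescence after 30 min at room temperature. HepG2-CYP2B6-hCAR double-stable cells, compounds in 15-point titration plus 50 nM CITCO final, 24 h at 37 C/5% CO2.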

[8] = biological target: Nuclear receptor subfamily 1 group I member 3 (Homo sapiens) (UniProt Q14994); assay: qHTS assay to identify small molecule agonists of the constitutive androstane receptor (CAR) signaling pathway (AID 1224839); also: nearly all actives have a fitted effect of over 15% in size; also: potency is read from the fitted curve at half-maximal effect;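 as to activation: HepG2 cells stably carrying human CAR and a CYP2B6 luciferase reporter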
Method in brief: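 Double-stable HepG2 cells (hCAR, CYP2B6-2.2kb) seeded 4 h before compound addition. Exposure 24 h with 0.75 uM PK11195 final. Luciferase detected by ONE-Glo.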

[9] = qHTS assay to identify small molecule agonists of the estrogen related receptor signaling pathway with the pleiotropic PPARgamma coactivator (PGC) from Tox21 10K library (AID 1224842); also: nearly all actives have a fitted effect of over 15% in size
Method in brief: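 PGC/ERR reporter cell line, 2,000 cells per well, incubated 6 h at 37 C before 23 nL compound in DMSO was added. After 18 h at 37 C, One-Glo luminescence read following 30 min at room temperature.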

[10] = qHTS assay to identify small molecule antagonists of the retinoid acid receptor (RAR) signaling pathway - cell viability counter screen (AID 1159551); also: nearly all actives have a fitted effect of over 35% in size
Method in brief: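 C3RL4 RARE-luciferase line; cpds + retinol 1 uM final, 6 h, 37 C/5% CO2; CellTiter-Glo ATP luminescence, 30 min RT.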

[11] = qHTS assay to identify small molecule antagonists of the estrogen related receptor signaling pathway with the pleiotropic PPARgamma coactivator (PGC) from Tox21 10K library - cell viability counter screen (AID 1224840; active = well fitted cell-killing curve with a large enough effect in the repeat runs, not every such curve was filed as active; also: nearly all actives have a fitted effect of over 40% in size)
Method in brief: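 Fluorescence read-out of CellTiter-Fluor viability reagent, added after cells had been exposed to compound in DMSO for 17.5 h at 37 C; 30 min development at 37 C/5% CO2. Cells: PGC/ERR line, 2,000/well.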

[12] = qHTS assay to identify small molecule antagonists of the constitutive androstane receptor (CAR) signaling pathway - cell viability counter screen (AID 1224837); also: nearly all actives have a fitted effect of over 45% in size
Method in brief: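 Read-out: CellTiter-Fluor fluorescence after 23 hr at 37 C/5% CO2. Cells: HepG2 double-stable for hCAR and CYP2B6-2.2kb. Compounds tested at 15 concentrations in the presence of CITCO, final concentration 50 nM.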

[13] = qHTS assay to identify small molecule antagonists of the estrogen related receptor signaling pathway with the pleiotropic PPARgamma coactivator (PGC) from Tox21 10K library (AID 1224841; call rule not given here; also: actives are mostly falling curves and most rising ones were filed inactive; nearly all actives have a fitted effect of over 50% in size; also: potency is read from the fitted curve at half-maximal effect)
Method in brief: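 Luminescence read-out (One-Glo luciferase reagent, 30 min at room temperature) from PGC/ERR cells exposed to DMSO-dissolved test compounds for 18 h at 37 C; cells, 2,000 per well, had been preincubated 6 h before compound transfer.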

[14] = qHTS assay to identify small molecule antagonists of the retinoic acid receptor (RAR) signaling pathway (AID 1159552; also: nearly all actives have a fitted effect of over 50% in size)
Method in brief: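 C3RL4 RARE-luc cells, overnight plating; retinol 1 uM final added right after compound; 6 hr 37 C; luciferase read at 30 min RT.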

[15] = qHTS assay to identify small molecule agonists of the retinoic acid receptor (RAR) signaling pathway (AID 1159553); details: C3RL4 RARE luciferase reporter, agonist, 6 h; activation: at 73.3 µM (top of the series)
Method in brief: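 RARE-luc C3RL4 cells; overnight attachment 37 C/5% CO2; compound (DMSO) 6 hr; luciferase reagent, 30 min RT; luminescence read-out.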

Measured: Potency

Nuclear receptor subfamily 1 group I member 3 (Homo sapiens), sequence (Q14994 whole entry, looked up): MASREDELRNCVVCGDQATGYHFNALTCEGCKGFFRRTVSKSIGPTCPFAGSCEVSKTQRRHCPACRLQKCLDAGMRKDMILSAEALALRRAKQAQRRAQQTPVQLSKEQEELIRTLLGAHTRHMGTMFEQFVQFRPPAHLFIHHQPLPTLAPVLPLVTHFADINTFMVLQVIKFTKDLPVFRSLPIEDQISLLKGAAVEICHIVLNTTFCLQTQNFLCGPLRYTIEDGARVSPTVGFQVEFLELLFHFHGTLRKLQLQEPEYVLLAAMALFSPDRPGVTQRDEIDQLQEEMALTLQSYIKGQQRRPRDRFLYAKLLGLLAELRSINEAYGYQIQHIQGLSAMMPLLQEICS
Luciferin 4-monooxygenase (Photinus pyralis), sequence (P08659 whole entry, looked up): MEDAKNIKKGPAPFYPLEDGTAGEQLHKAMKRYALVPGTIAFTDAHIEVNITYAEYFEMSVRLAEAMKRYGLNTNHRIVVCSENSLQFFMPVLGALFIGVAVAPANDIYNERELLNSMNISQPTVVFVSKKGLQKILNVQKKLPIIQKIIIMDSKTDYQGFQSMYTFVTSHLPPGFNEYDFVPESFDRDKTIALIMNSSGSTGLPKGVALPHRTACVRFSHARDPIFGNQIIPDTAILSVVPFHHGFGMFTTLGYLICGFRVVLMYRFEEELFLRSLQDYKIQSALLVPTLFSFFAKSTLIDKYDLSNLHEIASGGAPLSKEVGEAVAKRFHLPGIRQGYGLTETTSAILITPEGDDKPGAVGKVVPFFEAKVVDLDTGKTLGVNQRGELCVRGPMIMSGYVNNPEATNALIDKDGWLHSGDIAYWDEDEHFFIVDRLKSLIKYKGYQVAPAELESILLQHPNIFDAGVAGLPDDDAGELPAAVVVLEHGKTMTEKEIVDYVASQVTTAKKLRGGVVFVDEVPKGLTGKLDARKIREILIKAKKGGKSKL

CCCC(C(=O)OCCN(CC)CC)(c1ccccc1)c1ccccc1
inactive: [1] | [2] | [3] | [5] | [6] | [7] | [9]
active: [4] 29.8 µM | [8] 11.9 µM

COc1cc(Nc2c(C#N)cnc3cc(OCCCN4CCN(C)CC4)c(OC)cc23)c(Cl)cc1Cl
inactive: [10] | [11]

O=C1c2ccccc2C(=O)c2c(O)c(O)cc(O)c21
inactive: [6] | [12] | [7] | [13] | [9]
active: [4] 30.6 µM | [5] 44.8 µM

O=Cc1c2ccccc2c(Cl)c2ccccc12
inactive: [10] | [14] | [15] | [5] | [6] | [12]
active: [13] 13.3 µM

CC/C=C1/OC(=O)c2ccccc21
inactive: [10] | [14] | [5] | [6] | [12] | [7] | [8] | [11] | [13] | [9]

Cc1c(C)c2c(c(C)c1OC(=O)CCC(=O)OCCO)CC[C@@](C)(CCC[C@H](C)CCC[C@H](C)CCCC(C)C)O2
active: [13] 21.1 µM
inactive: [4] | [5] | [7] | [8] | [9]

C=C/C(C)=C/C/C=C(\C)CCC=C(C)C
inactive: [10] | [4] | [5] | [12] | [7] | [8] | [11] | [13]

COc1ccccc1NC(=O)c1cc2ccccc2cc1O
active: [5] 17.8 µM | [8] 17.2 µM | [13] 15.4 µM
inactive: [10] | [14] | [6] | [12] | [7] | [11] | [9]

CN1CCCC(CC2c3ccccc3Sc3ccccc32)C1 (centres undefined)
inactive: [10] | [5] | [12] | [8]
active: [4] 26.6 µM
